For 26 sequences, binding signal results are on record in PMC5700166.

Assay in all cases: protein-binding microarray (PBM); PBM: ~300 nM protein, 6 mM HEPES pH 7.8, 80 mM KCl, 0.5 mM EDTA, 0.5 mM EGTA, 6% glycerol, 35 ng/ul poly-dIdC, 1% milk, 1 h, room temperature; Ap Aiptasia and Nv Nematostella (sea anemones) / Co Capsaspora / Aq Amphimedon (sponge) / Dm Drosophila / Hu human; RHD is the Rel homology domain; high values mean tight binding
Holding throughout (conditions): dsDNA, one strand shown

One assay deals with T1, GST-Ap-NF-kB RHD (Exaiptasia pallida (Aiptasia), UniProt A0A913YAJ5 2-422).
T1 sequence: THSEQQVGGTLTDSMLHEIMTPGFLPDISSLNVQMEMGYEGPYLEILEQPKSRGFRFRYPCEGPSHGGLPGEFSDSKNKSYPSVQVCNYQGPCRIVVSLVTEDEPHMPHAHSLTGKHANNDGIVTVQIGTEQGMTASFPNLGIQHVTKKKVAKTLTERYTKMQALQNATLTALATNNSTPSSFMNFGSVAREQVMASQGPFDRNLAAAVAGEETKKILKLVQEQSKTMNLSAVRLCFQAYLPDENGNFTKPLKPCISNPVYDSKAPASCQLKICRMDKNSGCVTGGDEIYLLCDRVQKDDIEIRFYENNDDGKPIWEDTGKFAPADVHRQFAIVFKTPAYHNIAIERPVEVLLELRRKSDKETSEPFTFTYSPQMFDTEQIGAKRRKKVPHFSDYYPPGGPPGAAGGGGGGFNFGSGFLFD

The target of assay [1] is T2, GST-Nv-NF-kB (Cys allele) (Nematostella vectensis, UniProt E5G601 2-411).
T2 sequence: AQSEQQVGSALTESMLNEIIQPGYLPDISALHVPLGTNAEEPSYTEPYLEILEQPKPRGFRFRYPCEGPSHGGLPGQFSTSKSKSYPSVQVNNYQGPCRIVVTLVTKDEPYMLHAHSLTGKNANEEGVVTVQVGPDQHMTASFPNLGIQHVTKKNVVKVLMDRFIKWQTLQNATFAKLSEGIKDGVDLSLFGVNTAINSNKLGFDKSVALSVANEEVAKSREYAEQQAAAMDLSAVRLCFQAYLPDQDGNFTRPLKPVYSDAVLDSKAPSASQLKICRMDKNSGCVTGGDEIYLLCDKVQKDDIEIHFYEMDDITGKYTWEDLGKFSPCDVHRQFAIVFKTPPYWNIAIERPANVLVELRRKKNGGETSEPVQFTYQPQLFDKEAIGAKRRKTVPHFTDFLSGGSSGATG

For a further assay, the target named is T3, GST-Co-NF-kB (Capsaspora owczarzaki, UniProt F1ARL5 200-546).
T3 sequence: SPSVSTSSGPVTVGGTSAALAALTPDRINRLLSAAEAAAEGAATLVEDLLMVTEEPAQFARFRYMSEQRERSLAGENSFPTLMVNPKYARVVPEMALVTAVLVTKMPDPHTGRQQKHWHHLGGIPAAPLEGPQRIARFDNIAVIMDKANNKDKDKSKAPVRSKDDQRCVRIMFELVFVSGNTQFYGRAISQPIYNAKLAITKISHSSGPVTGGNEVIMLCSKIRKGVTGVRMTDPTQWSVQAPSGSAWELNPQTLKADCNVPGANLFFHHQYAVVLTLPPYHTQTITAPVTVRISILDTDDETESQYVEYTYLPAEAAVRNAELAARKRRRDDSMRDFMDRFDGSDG

For the next assay, the target named is T4, GST-Dm-Relish (Drosophila melanogaster, UniProt Q94527 99-473).
T4 sequence: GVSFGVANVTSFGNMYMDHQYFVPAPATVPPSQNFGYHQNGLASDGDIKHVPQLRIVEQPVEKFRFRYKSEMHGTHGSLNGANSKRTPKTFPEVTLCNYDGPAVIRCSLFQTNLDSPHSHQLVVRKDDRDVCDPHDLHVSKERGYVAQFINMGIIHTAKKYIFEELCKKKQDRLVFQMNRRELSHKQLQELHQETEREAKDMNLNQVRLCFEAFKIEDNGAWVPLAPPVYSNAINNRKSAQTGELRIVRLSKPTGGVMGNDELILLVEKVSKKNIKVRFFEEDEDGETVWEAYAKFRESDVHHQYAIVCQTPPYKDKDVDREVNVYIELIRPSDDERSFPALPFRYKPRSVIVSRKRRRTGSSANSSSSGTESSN

For the next assay, the target named is T5, GST-Aq-NF-kB (Amphimedon queenslandica, UniProt A9Y5G7 2-389).
T5 sequence: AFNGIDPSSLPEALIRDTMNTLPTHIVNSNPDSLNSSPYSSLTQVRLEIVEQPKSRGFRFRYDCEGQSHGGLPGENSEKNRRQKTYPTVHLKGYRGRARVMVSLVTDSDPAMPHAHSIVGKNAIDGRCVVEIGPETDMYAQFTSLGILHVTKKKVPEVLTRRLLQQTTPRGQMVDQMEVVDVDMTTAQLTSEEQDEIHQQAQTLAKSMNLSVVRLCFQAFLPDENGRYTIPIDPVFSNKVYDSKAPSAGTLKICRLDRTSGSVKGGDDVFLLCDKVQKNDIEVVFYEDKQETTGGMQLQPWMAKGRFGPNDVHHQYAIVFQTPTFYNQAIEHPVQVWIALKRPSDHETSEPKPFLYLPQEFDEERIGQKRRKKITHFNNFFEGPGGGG

On to “CCGATTAACATCAGGGGGATGGATGATGTTAATCGGGTCTTGATTCGCTTGACGCTGCTG”, for which the binding signal in the assay with GST-Ap-NF-kB RHD was 3.8 z-score; in assay [1] it was 3.13 z-score; with GST-Co-NF-kB it was 3.52 z-score; with GST-Dm-Relish, 2.24 z-score; with GST-Aq-NF-kB it was 3.5 z-score.
Turning to “CCGATTAACATCAAATTTTCCCATGATGTTAATCGGGTCTTGATTCGCTTGACGCTGCTG”, the binding signal in the assay with GST-Ap-NF-kB RHD worked out at 3.65 z-score; in assay [1], 5.18 z-score; with GST-Co-NF-kB, 5.19 z-score; with GST-Dm-Relish, 1.94 z-score; with GST-Aq-NF-kB it was 4.45 z-score.
On to “CCGATTAACATCAAATTCCCGTATGATGTTAATCGGGTCTTGATTCGCTTGACGCTGCTG”, for which the binding signal was 2.44 z-score with GST-Ap-NF-kB RHD; 4.38 z-score in assay [1]; 2.65 z-score with GST-Co-NF-kB; 3.19 z-score with GST-Dm-Relish; 3.72 z-score in the assay with GST-Aq-NF-kB.
For “CCGATTAACATCACGGGGTTGCCTGATGTTAATCGGGTCTTGATTCGCTTGACGCTGCTG”, in that order: 1.46 z-score, 1.02 z-score, 1.38 z-score, 2.5 z-score and 2.2 z-score.
For “CCGATTAACATCAATTTCCCGCCTGATGTTAATCGGGTCTTGATTCGCTTGACGCTGCTG”, in that order: 2.79 z-score, 3.63 z-score, 3.64 z-score, 1.31 z-score and 2.64 z-score.
As to “CCGATTAACATCAAATCTTTCCCTGATGTTAATCGGGTCTTGATTCGCTTGACGCTGCTG”, the binding signal amounted to 3.05 z-score with GST-Ap-NF-kB RHD; 5.25 z-score in assay [1]; 5.78 z-score in the assay with GST-Co-NF-kB; 1.24 z-score with GST-Dm-Relish; 4.92 z-score with GST-Aq-NF-kB.
Turning to “CCGATTAACATCACAGGGAAAAATGATGTTAATCGGGTCTTGATTCGCTTGACGCTGCTG”, the binding signal was found to be 2.81 z-score in the assay with GST-Ap-NF-kB RHD; 4.49 z-score in assay [1]; 5.03 z-score with GST-Co-NF-kB; 1.6 z-score in the assay with GST-Dm-Relish; 3.9 z-score in the assay with GST-Aq-NF-kB.
For “CCGATTAACATCACGGAATACCCTGATGTTAATCGGGTCTTGATTCGCTTGACGCTGCTG”, in that order: 3.79 z-score, 4.14 z-score, 1.67 z-score, 4.64 z-score and 4.52 z-score.
For “CCGATTAACATCAGGACTCTCCCTGATGTTAATCGGGTCTTGATTCGCTTGACGCTGCTG”, in that order: 3.59 z-score, 5.02 z-score, 1.1 z-score, 2.07 z-score and 7.56 z-score.
Taken in the same sequence, the figures for “CCGATTAACATCAAGGGAAACCCTGATGTTAATCGGGTCTTGATTCGCTTGACGCTGCTG” were 4.71 z-score, 5.3 z-score, 2.82 z-score, 7.64 z-score and 5.8 z-score.
Regarding “CCGATTAACATCACGGGGAGTCCTGATGTTAATCGGGTCTTGATTCGCTTGACGCTGCTG”, the binding signal was 7.06 z-score in the assay with GST-Ap-NF-kB RHD; 3.95 z-score in assay [1]; 4.24 z-score in the assay with GST-Co-NF-kB; 8.09 z-score with GST-Dm-Relish; 5.02 z-score with GST-Aq-NF-kB.
Taken in the same sequence, the figures for “CCGATTAACATCAGGGAATTCCATGATGTTAATCGGGTCTTGATTCGCTTGACGCTGCTG” were 5.46 z-score, 6.55 z-score, 3.71 z-score, 7.15 z-score and 6.68 z-score.
As to “CCGATTAACATCAGGGGCTACCCTGATGTTAATCGGGTCTTGATTCGCTTGACGCTGCTG”, the binding signal in the assay with GST-Ap-NF-kB RHD worked out at 4.03 z-score; in assay [1], 3.47 z-score; in the assay with GST-Co-NF-kB it was 1.76 z-score; in the assay with GST-Dm-Relish, 3.48 z-score; in the assay with GST-Aq-NF-kB it was 6.2 z-score.
Taken in the same sequence, the figures for “CCGATTAACATCAGGGGGTGTACTGATGTTAATCGGGTCTTGATTCGCTTGACGCTGCTG” were 3.65 z-score, 3.29 z-score, 2.61 z-score, 8.3 z-score and 4.78 z-score.
Taken in the same sequence, the figures for “CCGATTAACATCAGGGGAAGGAATGATGTTAATCGGGTCTTGATTCGCTTGACGCTGCTG” were 3.87 z-score, 5.34 z-score, 6.35 z-score, 3.59 z-score and 4.05 z-score.
For “CCGATTAACATCAGGATTGCCCCTGATGTTAATCGGGTCTTGATTCGCTTGACGCTGCTG”, the binding signal with GST-Ap-NF-kB RHD was found to be 2.91 z-score; in assay [1] it was 4.26 z-score; in the assay with GST-Co-NF-kB it was 1.5 z-score; in the assay with GST-Dm-Relish, 2.51 z-score; in the assay with GST-Aq-NF-kB, 5.63 z-score.
For “CCGATTAACATCAACTCCCCCCATGATGTTAATCGGGTCTTGATTCGCTTGACGCTGCTG”, in that order: 5.39 z-score, 4.1 z-score, 6.49 z-score, 4.31 z-score and 4.72 z-score.
For the sequence “CCGATTAACATCACGGGTTTCCCTGATGTTAATCGGGTCTTGATTCGCTTGACGCTGCTG”, the binding signal came to 3.92 z-score with GST-Ap-NF-kB RHD; 4.58 z-score in assay [1]; 4.46 z-score with GST-Co-NF-kB; 7.38 z-score with GST-Dm-Relish; 5.5 z-score with GST-Aq-NF-kB.
Taken in the same sequence, the figures for “CCGATTAACATCAAGGTTTTCCCTGATGTTAATCGGGTCTTGATTCGCTTGACGCTGCTG” were 4.36 z-score, 5.34 z-score, 4.71 z-score, 5.1 z-score and 5.65 z-score.
“CCGATTAACATCAAAGTACCCCCTGATGTTAATCGGGTCTTGATTCGCTTGACGCTGCTG”: the binding signal in the assay with GST-Ap-NF-kB RHD amounted to 6.74 z-score; in assay [1] it was 4.38 z-score; with GST-Co-NF-kB, 6.64 z-score; with GST-Dm-Relish, 4.39 z-score; with GST-Aq-NF-kB it was 4.52 z-score.
On to “CCGATTAACATCAAATATACCCCTGATGTTAATCGGGTCTTGATTCGCTTGACGCTGCTG”, for which the binding signal with GST-Ap-NF-kB RHD is 4.01 z-score; in assay [1], 3.4 z-score; in the assay with GST-Co-NF-kB it was 5.87 z-score; in the assay with GST-Dm-Relish, 2.64 z-score; with GST-Aq-NF-kB, 4.15 z-score.
On to “CCGATTAACATCAAGGGAATACCTGATGTTAATCGGGTCTTGATTCGCTTGACGCTGCTG”, for which the binding signal with GST-Ap-NF-kB RHD was 4.61 z-score; in assay [1] it was 4.26 z-score; with GST-Co-NF-kB it was 2.25 z-score; with GST-Dm-Relish, 6.28 z-score; with GST-Aq-NF-kB, 5.48 z-score.
On to “CCGATTAACATCAGGGAAGTCCATGATGTTAATCGGGTCTTGATTCGCTTGACGCTGCTG”, for which the binding signal in the assay with GST-Ap-NF-kB RHD stood at 2.24 z-score; in assay [1], 2.51 z-score; in the assay with GST-Co-NF-kB, 1.08 z-score; in the assay with GST-Dm-Relish, 7.44 z-score; with GST-Aq-NF-kB, 4.62 z-score.
For “CCGATTAACATCAATATTTCCCATGATGTTAATCGGGTCTTGATTCGCTTGACGCTGCTG”, in that order: 2.29 z-score, 3.85 z-score, 5.1 z-score, 1.61 z-score and 3.82 z-score.
For “CCGATTAACATCAACTCCCCCCCTGATGTTAATCGGGTCTTGATTCGCTTGACGCTGCTG”, the binding signal amounted to 6.64 z-score with GST-Ap-NF-kB RHD; 4.56 z-score in assay [1]; 7.71 z-score with GST-Co-NF-kB; 5.06 z-score in the assay with GST-Dm-Relish; 5.08 z-score in the assay with GST-Aq-NF-kB.
Turning to “CCGATTAACATCAGGACACCCCCTGATGTTAATCGGGTCTTGATTCGCTTGACGCTGCTG”, the binding signal in the assay with GST-Ap-NF-kB RHD was 6.35 z-score; in assay [1], 5.22 z-score; with GST-Co-NF-kB it was 2.5 z-score; with GST-Dm-Relish it was 6.86 z-score; with GST-Aq-NF-kB, 7.67 z-score.
